{"source": "ChEMBL document CHEMBL1201862", "about": "“PubChem BioAssay data set” (2004)", "note": "Several values for one entry are separate records, joined by “and”; a condition that tells them apart may be missing. Identical values can stand only once. Out of some 400,000 compounds screened, about 2,100 (0.53%) were called active. About 14% were inconclusive and are not listed. How the calls were made is not given here. Only a selection was taken, and actives are over-represented in it overall."}
{"target": "Ataxin-2 (Homo sapiens) (UniProt Q99700)", "sequence (Q99700 whole entry)": "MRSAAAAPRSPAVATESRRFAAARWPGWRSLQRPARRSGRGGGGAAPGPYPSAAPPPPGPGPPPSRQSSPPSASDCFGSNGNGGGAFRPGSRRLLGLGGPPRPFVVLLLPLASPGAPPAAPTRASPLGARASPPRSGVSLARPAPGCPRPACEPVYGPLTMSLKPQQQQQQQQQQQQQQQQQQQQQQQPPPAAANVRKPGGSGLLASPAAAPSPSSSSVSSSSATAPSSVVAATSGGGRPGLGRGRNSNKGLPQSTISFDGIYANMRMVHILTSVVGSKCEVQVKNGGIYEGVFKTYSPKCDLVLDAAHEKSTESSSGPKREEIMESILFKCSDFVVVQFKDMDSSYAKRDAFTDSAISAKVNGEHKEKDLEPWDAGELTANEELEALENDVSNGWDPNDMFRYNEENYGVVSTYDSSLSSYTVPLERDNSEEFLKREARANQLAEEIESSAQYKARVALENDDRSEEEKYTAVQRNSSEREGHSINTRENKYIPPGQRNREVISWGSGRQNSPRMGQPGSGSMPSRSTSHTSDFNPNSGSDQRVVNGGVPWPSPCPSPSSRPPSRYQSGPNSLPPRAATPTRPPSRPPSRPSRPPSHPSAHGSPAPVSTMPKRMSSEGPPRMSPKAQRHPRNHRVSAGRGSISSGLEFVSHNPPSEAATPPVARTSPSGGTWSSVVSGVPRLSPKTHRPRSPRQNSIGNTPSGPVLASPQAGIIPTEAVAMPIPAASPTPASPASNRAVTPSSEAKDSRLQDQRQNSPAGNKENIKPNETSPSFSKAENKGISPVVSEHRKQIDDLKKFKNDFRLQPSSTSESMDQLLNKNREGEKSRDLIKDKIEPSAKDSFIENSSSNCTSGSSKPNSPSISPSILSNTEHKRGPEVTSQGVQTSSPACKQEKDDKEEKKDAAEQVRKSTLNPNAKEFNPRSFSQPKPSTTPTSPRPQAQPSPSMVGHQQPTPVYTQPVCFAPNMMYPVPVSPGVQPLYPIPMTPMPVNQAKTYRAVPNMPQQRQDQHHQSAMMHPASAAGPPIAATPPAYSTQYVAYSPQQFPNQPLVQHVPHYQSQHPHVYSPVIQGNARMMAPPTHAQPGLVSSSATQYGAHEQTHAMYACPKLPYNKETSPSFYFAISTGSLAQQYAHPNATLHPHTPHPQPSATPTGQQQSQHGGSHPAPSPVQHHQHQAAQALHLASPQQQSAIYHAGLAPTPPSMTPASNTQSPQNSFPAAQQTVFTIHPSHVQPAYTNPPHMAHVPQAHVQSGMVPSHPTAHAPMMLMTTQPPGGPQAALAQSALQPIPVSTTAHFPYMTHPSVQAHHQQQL", "experiment": "qHTS for Inhibitors of ATXN expression.", "assay_type": "functional"}
{"smiles": "O=C(NC(=S)Nc1ccc(N2CCCC2)cc1)c1ccc(F)cc1", "Potency": "inactive"}
{"smiles": "CCN(CC)c1ccc2cc(C(=O)Nc3ccccn3)c(=O)oc2c1", "Potency": "inactive"}
{"smiles": "Cc1cccn2c(=O)c3cc(C(=O)NC4CCCC4)c(=N)n(C4CCCC4)c3nc12", "Potency": "inactive"}
{"smiles": "Cc1onc(-c2ccccc2Cl)c1C(=O)Nc1cc(=O)n(C)c(=O)n1C", "Potency": "inactive"}
{"smiles": "Cn1cnc([N+](=O)[O-])c1S(=O)(=O)Oc1ccc(Cl)cc1", "Potency": "31.6 µM (active)"}
{"smiles": "CCCC(=O)Nc1nc2c(s1)COc1ccccc1-2", "Potency": "inactive"}
{"smiles": "CCCc1c(-c2ccc(Cl)cc2)ncn1Cc1ccccc1OC", "Potency": "44.7 µM (active)"}
{"smiles": "COCCn1c(=N)c(C(=O)NC2CCCC2)cc2c(=O)n3cc(C)ccc3nc21", "Potency": "inactive"}
{"smiles": "COc1c(CC=C(C)C)cc(C2CC(=O)c3c(O)cc(O)cc3O2)cc1CC=C(C)C", "note": "(stereo not drawn)", "Potency": "39.8 µM (active)"}
{"smiles": "CSc1ccc(/C=C/C(=O)OCC(=O)N2CCc3ccccc32)cc1", "Potency": "inactive"}
{"smiles": "CCN(CC)C(=O)c1cc2c(=O)n3cccc(C)c3nc2s1", "Potency": "inactive"}
{"smiles": "Nc1nc(-c2sc3nc4c(cc3c2N)CCCC4)nc(N2CCOCC2)n1", "Potency": "inactive"}
{"smiles": "CC(/C=C(\\O)c1ccc(Br)cc1)=N/NC(=O)c1ccccc1", "Potency": "inactive"}
{"smiles": "O=C(CN1C(=O)COc2ccc(S(=O)(=O)NC3CCCC3)cc21)Nc1ccc(Cl)cc1", "Potency": "44.7 µM (active)"}
{"smiles": "CN(C)c1ccc(/C=N/NC(=O)c2ccc(Cn3cc(Br)cn3)o2)cc1", "Potency": "inactive"}
{"smiles": "COc1cccc(OC)c1C(=O)Nc1ccccc1Sc1ccccc1", "Potency": "inactive"}
{"smiles": "Cc1ccc(-n2nc3c(=O)n(CC(=O)NC4CCCCC4)nc(C)c3c2C)cc1", "Potency": "inactive"}
{"smiles": "CN(C)c1ccc(/C=N/NC(=O)c2ccc3[nH]cnc3c2)cc1", "Potency": "inactive"}
{"smiles": "O=[N+]([O-])c1ccc(Nc2ccccc2)c2nonc12", "Potency": "25.1 µM (active)"}
{"smiles": "N#CC1=C(N)Oc2cc(N)ccc2C1c1ccccc1Cl", "note": "(stereo not drawn)", "Potency": "inactive"}
{"smiles": "CN(C)CCNc1nc2sc3c(c2c(=O)n1CCc1ccccc1)CCCCC3", "Potency": "22.4 µM (active)"}
{"smiles": "Cc1ccc(NS(=O)(=O)c2ccc(C(=O)N3CCN(c4ncccn4)CC3)cc2)cc1", "Potency": "inactive"}
{"smiles": "O=Cc1ccc(N2N=C(c3ccccc3)CC2c2ccccc2)cc1", "note": "(stereo not drawn)", "Potency": "inactive"}
{"smiles": "CC(C)c1noc(-c2ccccc2OCC(=O)Nc2ccccc2[N+](=O)[O-])n1", "Potency": "39.8 µM (active)"}
{"smiles": "CN(CC(=O)Nc1cccc(C(F)(F)F)c1)S(=O)(=O)c1ccc2[nH]c3c(c2c1)CCCC3", "Potency": "35.5 µM (active)"}
{"smiles": "Cc1nc(-c2ccccc2)sc1-c1ccnn1C", "Potency": "inactive"}
{"smiles": "Cc1cccn2c(=O)c3cc(C(=O)NC4CCCC4)c(=N)n(CC4CCCO4)c3nc12", "note": "(stereo not drawn)", "Potency": "inactive"}
{"smiles": "COc1ccc(Cl)cc1NC(=O)CNC(c1ccccc1)c1ccccc1", "Potency": "inactive"}
{"smiles": "Cn1c(-c2c(N)n(C3CCCC3)c3nc4ccccc4nc23)nc2ccccc21", "Potency": "inactive"}
{"smiles": "N=c1c(C(=O)NCC2CCCO2)cc2c(=O)n3ccccc3nc2n1Cc1ccccc1", "note": "(stereo not drawn)", "Potency": "inactive"}
{"smiles": "CCC(C)NC(=O)c1sc2nc(C)c(C(=O)Nc3ccc(C)cc3C)c(-c3ccccc3Cl)c2c1N", "note": "(stereo not drawn)", "Potency": "inactive"}
{"smiles": "O=C(O)CCCC(=O)N1CCN(c2nc(-c3ccccc3)c3ccccc3n2)CC1", "Potency": "inactive"}
{"smiles": "COc1ccc(CNCCC(c2ccc3c(c2)OCO3)c2ccccc2OC)cc1", "note": "(stereo not drawn)", "Potency": "22.4 µM (active)"}
{"smiles": "O=C(c1cnn(-c2ccc(Cl)cc2)c1)c1ccccc1O", "Potency": "inactive"}
{"smiles": "Cc1ccc(C(=O)CC(=O)c2ccccc2C)c(O)c1", "Potency": "inactive"}
{"smiles": "Cc1ccc(NC(=O)COC(=O)CSC(=S)N2CCOCC2)cc1", "Potency": "inactive"}
{"smiles": "O=C(NCc1ccccc1)C(=O)NCC1OCCN1S(=O)(=O)c1ccc2c(c1)OCCO2", "note": "(stereo not drawn)", "Potency": "inactive"}
{"smiles": "Cc1cccc(C2C=C(c3ccc(C)c(C)c3)Nc3nnnn32)c1", "note": "(stereo not drawn)", "Potency": "inactive"}
{"smiles": "COc1cc(C(=O)Nc2ccc(Br)cc2C(=O)c2cc(OC)c(OC)c(OC)c2)cc(OC)c1OC", "Potency": "inactive"}
{"smiles": "O=C(Oc1c(-c2ccco2)oc2ccccc2c1=O)c1cccnc1", "Potency": "inactive"}
{"smiles": "O=C(COC(=O)c1c(F)cccc1F)NC(=O)NCc1ccccc1", "Potency": "inactive"}
{"smiles": "O=C1N=C(N2CCCCC2)S/C1=C\\c1ccc(Br)cc1", "Potency": "inactive"}
{"smiles": "CC(C)c1ccc(Nc2c(-c3ccccc3O)nc3cnccn23)cc1", "Potency": "39.8 µM (active)"}
{"smiles": "CCC(c1nnnn1Cc1ccco1)N(CCc1ccccc1)Cc1cc2cc(C)ccc2nc1O", "note": "(stereo not drawn)", "Potency": "39.8 µM (active)"}
{"smiles": "CCC(C)N(CC(=O)Nc1cccc(C)c1C)C(=O)CCl", "note": "(stereo not drawn)", "Potency": "7.52 µM (active)"}
{"smiles": "CC1CCN(C(=O)CCC(=O)Nc2nnc(C(F)(F)F)s2)CC1", "Potency": "inactive"}
{"smiles": "C=CCn1c(=N)c(C(=O)NCCCOC)cc2c(=O)n3cccc(C)c3nc21", "Potency": "inactive"}
{"smiles": "Cc1ccc(NCc2nnc(SCC(=O)O)n2-c2ccc(C)cc2)cc1", "Potency": "inactive"}
{"smiles": "COC(=O)C(=C/C(C)=C/c1cccnc1)C(=O)OC", "Potency": "22.4 µM (active)"}
{"smiles": "COn1c(=O)c(-c2ccc(F)cc2)[n+]([O-])c2ccccc21", "Potency": "inactive"}
{"smiles": "Cc1ccc(NC(=O)c2ccc(Nc3c([N+](=O)[O-])cc([N+](=O)[O-])cc3[N+](=O)[O-])cc2)cc1", "Potency": "15.8 µM (active)"}
{"smiles": "Cc1cc(C)n2nc(SCC(=O)Nc3ccc(F)c(F)c3F)nc2n1", "Potency": "inactive"}
{"smiles": "Cc1[nH]c(N=Nc2ccccc2)nc1N=Nc1ccccc1", "Potency": "20 µM (active)"}
{"smiles": "COC(=O)c1c(C)nc(C)c(C(=O)OC)c1-c1ccc(OC)cc1", "Potency": "inactive"}
{"smiles": "Oc1nc2ccccc2nc1/C=C/c1ccc(Cl)cc1", "Potency": "inactive"}
{"smiles": "c1ccc(CN2CCN(CCCNc3ccc4nnc(-c5ccccc5)n4n3)CC2)cc1", "Potency": "22.4 µM (active)"}
{"smiles": "CCOC(=O)c1cc2c(=O)n3ccccc3nc2n(Cc2ccco2)/c1=N\\C(=O)c1cccc(C)c1", "Potency": "inactive"}
{"smiles": "COc1ccc(CC(N)c2csc(NC(=O)Nc3ccccc3-c3ccccc3)n2)cc1", "note": "(stereo not drawn)", "Potency": "39.8 µM (active)"}
{"smiles": "N=C1SC(c2ccccc2)C(=O)N1c1ncc(Cc2ccccc2Cl)s1", "note": "(stereo not drawn)", "Potency": "12.6 µM (active)"}
{"smiles": "COC(=O)c1cc2nc(-c3ccc(C)cc3)cc(C(F)(F)F)n2n1", "Potency": "inactive"}
{"smiles": "Cc1cc(C(=O)CCl)c(C)n1-c1cccc(S(=O)(=O)N2CCOCC2)c1", "Potency": "21.2 µM (active)"}
{"smiles": "O=S(=O)([N-]c1nc2ccccc2nc1-[n+]1ccn(Cc2ccccc2)c1)c1ccccc1", "Potency": "inactive"}
{"smiles": "COc1ccc(COc2cc(-c3cccc(OC)c3)nc3ccc(N)cc23)cc1", "Potency": "inactive"}
{"smiles": "O=C1N/C(=C/c2cccn2-c2ccc(F)cc2)C(=O)N1Cc1ccccc1F", "Potency": "inactive"}
{"smiles": "CC(=O)Nc1ccc(OC(F)(F)Cl)cc1", "Potency": "inactive"}
{"smiles": "CCCCn1nc(NC(=O)c2cccs2)c2cc3ccccc3nc21", "Potency": "inactive"}
{"smiles": "O=C(Nc1ccccc1)Nc1nc(-c2ccc(F)c(F)c2)cs1", "Potency": "inactive"}
{"smiles": "Cc1nn(C)c(C)c1N1C(=O)c2cccc3c(N)ccc(c23)C1=O", "Potency": "inactive"}
{"smiles": "CCCCn1c(N)c(N(CCC(C)C)C(=O)c2ccc(-c3ccc([N+](=O)[O-])cc3)o2)c(=O)[nH]c1=O", "Potency": "20 µM (active)"}
{"smiles": "CCOC(=O)c1c(NC(C)=O)sc2c1CCC(/C=N/CCCN(CC)CC)=C2Sc1ccccc1", "Potency": "39.8 µM (active)"}
{"smiles": "CC(=O)c1cc2c(cc1NC(=O)CSc1nc3cc(C)ccc3[nH]1)OCO2", "Potency": "inactive"}
{"smiles": "CN(C)CCCN(C(=O)c1ccc2c(c1)CCCC2)c1nc2ccc(Cl)cc2s1", "Potency": "31.6 µM (active)"}
{"smiles": "CCN(CC)CCCNC(=O)CSc1c2c(nc3cc(Cl)ccc13)CCCC2", "Potency": "28.2 µM (active)"}
{"smiles": "CN1CCN(Cc2nc3ccccc3c(=O)n2Cc2nc(-c3ccc4ccccc4c3)cs2)CC1", "Potency": "39.8 µM (active) and 25.1 µM (active)"}
{"smiles": "CCCc1c(C(=O)N/N=C/c2c[nH]c3ccccc23)nnn1-c1nonc1N", "Potency": "inactive"}
{"smiles": "Cc1ccccc1NC(=O)c1nn(C)c(C(=O)Nc2ccccc2C)c1[N+](=O)[O-]", "Potency": "inactive"}
{"smiles": "Cc1nc2ccccc2c(=O)n1/N=C/c1ccc(O)c(O)c1O", "Potency": "inactive"}
{"smiles": "CCOC(=O)C1CCN(S(=O)(=O)c2cc3c(cc2C)NC(=O)CO3)CC1", "Potency": "inactive"}
{"smiles": "Cc1cccc(-n2nnc(C(=O)N3CCc4ccccc4C3)c2N)c1", "Potency": "inactive"}
{"smiles": "O=C1OCCN1C(=O)[C@H]1[C@H](c2ccc(Cl)cc2)C(c2ccccc2)=NN1c1ccc(Br)cc1", "Potency": "inactive"}
{"smiles": "O=C(NCCCN1CCOCC1)c1cc2nc(-c3ccco3)cc(C(F)(F)F)n2n1", "Potency": "inactive"}
{"smiles": "N#C/C(=C\\c1cccnc1)c1nc2c(s1)CCCC2", "Potency": "inactive"}
{"smiles": "COC(=O)c1cc(=O)n(Cc2ccco2)/c(=N/c2ccc(F)c(Cl)c2)s1", "Potency": "3.16 µM (active)"}
{"smiles": "COc1ccc(-n2c(=O)/c(=C\\c3cccs3)s/c2=C(/C#N)C(=O)N2CCN(C)CC2)cc1", "Potency": "inactive"}
{"smiles": "CCCS(=O)(=O)N1CCN=C1SCc1ccc(C)cc1", "Potency": "inactive"}
{"smiles": "COc1ccc(C2=NN(C(=O)COC(=O)c3ccc(S(C)(=O)=O)c([N+](=O)[O-])c3)C(c3ccco3)C2)cc1", "note": "(stereo not drawn)", "Potency": "23.8 µM (active)"}
{"smiles": "COC(=O)COc1cccc2c(=O)n(CC(=O)N3CCCCC3)ccc12", "Potency": "inactive"}
{"smiles": "C#CCOc1ccc(C2C3=C(CC(C)(C)CC3=O)N(CC(=O)O)C3=C2C(=O)CC(C)(C)C3)cc1", "Potency": "inactive"}
{"smiles": "CC(C)=CCN1CCN(Cc2cccc3nonc23)CC1CCO", "note": "(stereo not drawn)", "Potency": "inactive"}
{"smiles": "CCOC(=O)c1cnn2c(O)cc(C)nc12", "Potency": "inactive"}
{"smiles": "Cc1cccc(OCC(=O)Nc2ccc3nc(Nc4cccc(Cl)c4)cc(C)c3c2)c1", "Potency": "inactive"}
{"smiles": "COc1ccc(-c2c/c(=N\\c3nc(-c4ccccc4)c(C)s3)c3ccccc3o2)cc1O", "Potency": "31.6 µM (active)"}
{"smiles": "O=C1Nc2cc(C(=O)N3CCC(N4CCCCC4)CC3)ccc2S/C1=C\\c1ccccc1", "Potency": "39.8 µM (active)"}
{"smiles": "COc1ccc(C2C=C(C)Nc3nc4ccccc4n32)cc1", "note": "(stereo not drawn)", "Potency": "inactive"}
{"smiles": "COc1ccc(C2=CC(c3ccc(F)cc3)n3nnnc3N2)cc1", "note": "(stereo not drawn)", "Potency": "inactive"}
{"smiles": "Cc1ccc(Cl)cc1N1CCN(C(=O)c2cnn(-c3ccc(Cl)cc3)c2C2CCNCC2)CC1", "Potency": "39.8 µM (active)"}
{"smiles": "CNC(=O)C(=O)Nc1cc2c3c(c1)CCC(=O)N3CCC2", "Potency": "inactive"}
{"smiles": "CN(C(=O)COC(=O)c1ccc([N+](=O)[O-])cc1N)c1ccccc1", "Potency": "inactive"}
